# Results published in PubChem BioAssay.
# Inconclusive results are not listed. Calls of active or inactive are those of the source.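 The calls were made as follows, unless noted: active = normalized viability below 100% at a tested concentration; inactive = the rest.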
# Key:
# [1] = viability loss in pontine glioma line – cell-based, SU-DIPG-XVII, MIPE5.0, CellTiter-Glo, qHTS, dose response (AID 1347060; cut-off not given, nearly all actives have AC50 up to about 26 µM;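 also: cells exposed to compound for 48 hours before viability readout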); conditions: CellTiter-Glo ATP luminescence
# [2] = viability loss in pontine glioma line – cell-based, SU-DIPG-XIII, MIPE4.0, CellTiter-Glo, qHTS, dose response (AID 1347061; cut-off not given, nearly all actives have AC50 up to about 37 µM;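 also: cells exposed to compound for 48 hours before readout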); conditions: CellTiter-Glo ATP luminescence
# [3] = viability loss in pontine glioma line – cell-based, JHH-DIPG-1, MIPE4.0, CellTiter-Glo, qHTS, dose response (AID 1347062; cut-off not given, nearly all actives have AC50 up to about 27 µM;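 also: cells exposed to compound for two days before readout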); conditions: JHH-DIPG-1 viability, CellTiter-Glo ATP luminescence
# [4] = viability loss in pontine glioma line – cell-based, SU-DIPG-IV, MIPE4.0, CellTiter-Glo, qHTS, dose response (AID 1347063; cut-off not given, nearly all actives have AC50 up to about 30 µM;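 also: compound exposure lasted 48 hours before the viability readout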); conditions: CellTiter-Glo ATP luminescence
# [5] = viability loss in pontine glioma line – cell-based, SU-DIPG-XIII, MIPE5.0, CellTiter-Glo, qHTS, dose response (AID 1347064; cut-off not given, nearly all actives have AC50 up to about 23 µM;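 also: cells exposed to compound for 48 hours before the viability read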); conditions: CellTiter-Glo ATP luminescence
# [6] = viability loss in pontine glioma line – cell-based, SU-DIPG-XXV, MIPE5.0, CellTiter-Glo, qHTS, dose response (AID 1347065; cut-off not given, nearly all actives have AC50 up to about 26 µM;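 also: cells exposed to compound for 48 hours before ATP readout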); conditions: CellTiter-Glo ATP luminescence
# [7] = growth inhibition of DIPG cells – cell-based, MIPE4.0 library, CellTiter-Glo luminescence, qHTS (AID 1347066; cut-off not given, nearly all actives have AC50 up to about 30 µM;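 also: cells exposed to compound for 48 hours before readout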); conditions: SU-DIPG-VI viability, CellTiter-Glo ATP luminescence
# [8] = JHH-DIPG-1 glioma cell viability, MIPE5.0 library, CellTiter-Glo luminescence, qHTS (AID 1347067; cut-off not given, nearly all actives have AC50 up to about 26 µM;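 also: cells exposed to compound for 48 hours before readout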); conditions: JHH-DIPG-1 glioma viability, CellTiter-Glo ATP luminescence
# [9] = growth inhibition of DIPG cells – cell-based, MIPE5.0 library, qHTS (AID 1347068; cut-off not given, nearly all actives have IC50 up to about 30 µM;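 also: cells exposed to compound for 48 hours before viability readout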); conditions: SU-DIPG-XXV viability
# [10] = viability loss with induced miR-34 in A549 – imaging, A549 dox-inducible miR-34, nuclei and caspase counts, primary screen (AID 1347080;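 active = compounds whose cell count with miR-34 switched on is under 0.7 times the count with it off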); conditions: A549 miR-34 inducible, Hoechst nuclei count, 48 h
# [11] = compounds altering HSF1 focus formation in cells – imaging, Selleck Cancer Library (AID 1347162; in the data active = plate-normalised HSF1 focus index below about 0.46); conditions: human cells, HSF1 nuclear foci imaging, at 10 µM; SSMD: measured here: HSF1 foci SSMD mean; cell count: measured here: cell number; plate-normalised HSF1 focus index: stronger effect = lower value
# [12] = MELAS cybrid and Rieske KO viability enhancers – cell-based, MELAS cybrids, Rieske KO mouse fibroblasts, CellTiter-Glo, primary screen (AID 1508586;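 active = mean z-score across replicates of 1.96 or higher in either the MELAS or the Rieske mutant cell line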;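 also: z relative to plate mean and SD of compound and empty wells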); conditions: low glucose
# [13] = drug combination growth inhibition, ovarian cancer – cell-based, oncology-focused library, rucaparib conditional, profiling panel (AID 1508598); conditions: patient-derived ovarian cancer cells, CellTiter-Glo viability, 144 h, stronger effect = lower value
compound,measurement,setting,value
Nc1ccc(-c2ccc3ncc4ccc(=O)n(-c5cccc(C(F)(F)F)c5)c4c3c2)cn1,AC50,[1],93.4 nM (active)
same,AC50,[2],132 nM (active)
same,AC50,[3],74.3 nM (active)
same,AC50,[4],33.2 nM (active)
same,AC50,[5],23.5 nM (active)
same,AC50,[6],20.9 nM (active)
same,AC50,[7],187 nM (active)
same,AC50,[8],166 nM (active)
same,IC50,[9],235 nM (active)
same,fold change,"[10]; stronger effect = lower value, cell number ratio, induced over uninduced",1 (inactive)
same,fold change,[10]; measured here: relative caspase fold change +Dox/-Dox,1.14
same,cell count,"[10]; measured here: total cells with miR-34 induction, stronger effect = lower value",1420
same,cell count,[10]; measured here: total cells without miR-34 induction,1410
same,SSMD,[11],2.81
same,cell count,[11],6780
same,plate-normalised HSF1 focus index,[11],1.15 (inactive)
same,z-score,"[12]; MELAS cybrid survival, CellTiter-Glo 48 h, stronger effect = higher value",3.27 (active)
same,z-score,"[12]; Rieske KO mouse fibroblast survival, CellTiter-Glo 72 h",-0.678
same,viability,"[13]; at 0.000305 µM, OCI-C5x cells, with rucaparib 10 µM, 100% = cells with rucaparib alone",117% (inactive)
same,viability,"[13]; at 0.000305 µM, OCI-C5x cells, without rucaparib",112% (inactive)
same,viability,"[13]; at 0.000305 µM, OCI-P5x cells, with rucaparib 20 µM, 100% = cells with rucaparib alone",87.4% (active)
same,viability,"[13]; at 0.000305 µM, OCI-P5x cells, without rucaparib",87.8% (active)
same,viability,"[13]; at 0.00122 µM, OCI-C5x cells, with rucaparib 10 µM, 100% = cells with rucaparib alone",107% (inactive)
same,viability,"[13]; at 0.00122 µM, OCI-C5x cells, without rucaparib",119% (inactive)
same,viability,"[13]; at 0.00122 µM, OCI-P5x cells, with rucaparib 20 µM, 100% = cells with rucaparib alone",89.2% (active)
same,viability,"[13]; at 0.00122 µM, OCI-P5x cells, without rucaparib",90.5% (active)
same,viability,"[13]; at 0.00488 µM, OCI-C5x cells, with rucaparib 10 µM, 100% = cells with rucaparib alone",118% (inactive)
same,viability,"[13]; at 0.00488 µM, OCI-C5x cells, without rucaparib",83.6% (active)
same,viability,"[13]; at 0.00488 µM, OCI-P5x cells, with rucaparib 20 µM, 100% = cells with rucaparib alone",79.7% (active)
same,viability,"[13]; at 0.00488 µM, OCI-P5x cells, without rucaparib",60.8% (active)
same,viability,"[13]; at 0.0195 µM, OCI-C5x cells, with rucaparib 10 µM, 100% = cells with rucaparib alone",113% (inactive)
same,viability,"[13]; at 0.0195 µM, OCI-C5x cells, without rucaparib",72% (active)
same,viability,"[13]; at 0.0195 µM, OCI-P5x cells, with rucaparib 20 µM, 100% = cells with rucaparib alone",70.7% (active)
same,viability,"[13]; at 0.0195 µM, OCI-P5x cells, without rucaparib",49.8% (active)
same,viability,"[13]; at 0.0781 µM, OCI-C5x cells, with rucaparib 10 µM, 100% = cells with rucaparib alone",109% (inactive)
same,viability,"[13]; at 0.0781 µM, OCI-C5x cells, without rucaparib",92.2% (active)
same,viability,"[13]; at 0.0781 µM, OCI-P5x cells, with rucaparib 20 µM, 100% = cells with rucaparib alone",77.9% (active)
same,viability,"[13]; at 0.0781 µM, OCI-P5x cells, without rucaparib",63.5% (active)
same,viability,"[13]; at 0.313 µM, OCI-C5x cells, with rucaparib 10 µM, 100% = cells with rucaparib alone",109% (inactive)
same,viability,"[13]; at 0.313 µM, OCI-C5x cells, without rucaparib",89.4% (active)
same,viability,"[13]; at 0.313 µM, OCI-P5x cells, with rucaparib 20 µM, 100% = cells with rucaparib alone",73.5% (active)
same,viability,"[13]; at 0.313 µM, OCI-P5x cells, without rucaparib",65.9% (active)
same,viability,"[13]; at 1.25 µM, OCI-C5x cells, with rucaparib 10 µM, 100% = cells with rucaparib alone",62.2% (active)
same,viability,"[13]; at 1.25 µM, OCI-C5x cells, without rucaparib",70.5% (active)
same,viability,"[13]; at 1.25 µM, OCI-P5x cells, with rucaparib 20 µM, 100% = cells with rucaparib alone",67.9% (active)
